esBAF inh – Bmi1 luciferase reporter increase in mESCs, primary screen, esBAF inhibitor project, mouse ES cells, Bmi1 luciferase knock-in, single point | hit rate 2% among 350,000 | reporter increase, % at 12.5 µM | AID 602393, 2012 | 24 h; 100% = twice the neutral-well signal; in the data active = activation above about 40%; inconclusive = no clear call, values can overlap the other calls;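 note: 0% = median of the plate's neutral control wells and 100% = double that signal; a rise in the Bmi1 reporter signal indicates esBAF inhibition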
MITF act – activators of MITF-driven TRPM1 promoter reporter, primary screen, cell-based, SK-MEL-5, luciferase, single point; activation, % at 12.5 µM; SK-MEL-5 TRPM1-promoter luciferase, 24 h; % of positive control, neutral wells = 0; hit rate 0.75% among 300,000;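 active = mean activation of at least 80% with every replicate also reaching 80%; inconclusive = mean reaches 80% but some replicate falls short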;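 note: 0% = neutral control wells and 100% = parthenolide positive control wells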
Wnt bcat act – Wnt/beta-catenin pathway activators, primary screen, cell-based, plate reader, single point | Wnt/beta-catenin reporter cell assay, activator | activation, % at 9.35 µM | hit rate 1.2% among 300,000; in the data active = activation above about 30%, passing the limit was not always enough; inconclusive = no clear call, values can overlap the other calls;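 note: 0% = neutral control wells and 100% = positive control wells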
AF4-AF9 inh – inhibitors of AF4 peptide binding to AF9, primary screen, biochemical, AlphaScreen, biotin-AF4 peptide, FLAG-AF9, single point | Protein AF-9 (Homo sapiens), P42568 | inhibition, % at 10 µM | hit rate 0.47% among 350,000 | AID 651704, 2012;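 active = every replicate reaching a set inhibition limit, whatever the replicate mean, cut at about 25% in these data; inconclusive = mean inhibition reaches that limit but some replicates miss it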;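 note: 0% = plate neutral control median and 100% = total signal loss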
Target sequence (P42568 whole entry, looked up): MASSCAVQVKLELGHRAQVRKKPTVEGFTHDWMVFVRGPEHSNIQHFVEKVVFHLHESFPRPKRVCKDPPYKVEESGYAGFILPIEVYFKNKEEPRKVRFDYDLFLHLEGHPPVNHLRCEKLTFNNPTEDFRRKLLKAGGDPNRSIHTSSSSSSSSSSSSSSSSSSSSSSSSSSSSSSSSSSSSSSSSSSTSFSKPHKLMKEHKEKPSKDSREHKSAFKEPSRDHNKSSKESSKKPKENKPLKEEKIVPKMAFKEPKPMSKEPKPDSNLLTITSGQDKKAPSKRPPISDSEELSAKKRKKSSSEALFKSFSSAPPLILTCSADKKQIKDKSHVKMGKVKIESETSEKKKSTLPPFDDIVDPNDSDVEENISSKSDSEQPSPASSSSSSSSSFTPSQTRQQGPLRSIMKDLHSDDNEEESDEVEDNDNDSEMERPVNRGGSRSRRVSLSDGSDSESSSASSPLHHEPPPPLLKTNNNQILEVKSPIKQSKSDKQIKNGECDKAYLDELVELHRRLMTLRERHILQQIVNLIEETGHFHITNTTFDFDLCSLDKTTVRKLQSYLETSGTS
Ecoli rRNA inh – reduced GFP signal of wild-type E. coli, primary screen, bacterial rRNA inhibitor project, GFP/RFP fluorescence, OD600, single point; E. coli WT GFP vs humanized-ribosome RFP mutants, 24 h; active compounds read low; DMSO median 0, no signal -100; GFP signal change (wild-type ribosome), % (test concentration not listed); hit rate 1.6% among 350,000;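 active = significant combined selectivity score with lowered wild-type GFP, culture density cut under 30%, mutant RFP and density less affected; inactive = any of these conditions unmet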
Numbers without * were called inactive; ? = inconclusive; / = no result given. Only some compounds are listed: those with a hit (about 3.7% of all), similar ones and a draw of the others.

SMILES	esBAF inh	MITF act	Wnt bcat act	AF4-AF9 inh	Ecoli rRNA inh
COC1CCN(C(=O)C2CCC(=O)N(C3CCCCCC3)C2)CC1 (stereo not drawn)	56*	68	23	-2	18
O=C(Nc1cc(-c2ccccc2)cs1)c1ccco1	67*	110*	44*	-34	-12
CCCCC[C@@H](/C=C/C1C(=O)C=C[C@H]1C/C=C\CCCC(=O)OC)OC(C)=O (stereo partly drawn)	-60	-68	16	-1	-23*
Cc1c(C(=O)N2CCc3ccccc32)oc2c1C(=O)CC(C)(C)C2	53*	?	-2	/	/
FC(F)(F)c1ccccc1Cc1c(-c2cccc(Cl)c2)nc2ccc(Cl)cn12	56*	/	18	0	1
CCCCC(=O)c1c(O)c2ccccc2oc1=O	59*	-6	/	/	/
CCN1CCN(c2ccc(NC(=O)c3ccc4c(c3)OCCO4)cc2C)CC1	-1	21	26	-12	-3
COc1ccc(OCc2cc(C(=O)N3C[C@@H](C)O[C@@H](C)C3)no2)c(Cl)c1	42*	70	13	-2	0
CCCN=Cc1c(CCC)[nH]n(-c2nc3ccccc3s2)c1=O	6	19	/	/	/
Cc1ccccc1Nc1nn2c(=O)c3ccccc3nc2s1	38	43	35*	/	/
COc1ccc(-c2csc(NC(=O)c3ccco3)n2)cc1	65*	83*	18	/	/
CC(SCc1ccccc1)C(=O)Nc1ccccc1 (stereo not drawn)	-1	5	37*	1	3
COc1cccc(OCCNS(=O)(=O)c2ccccc2[N+](=O)[O-])c1	8	0	5	4	-22*
COC(=O)c1ccc2nc(-c3ccco3)c(Cc3cccc(F)c3)n2c1	10	/	-2	-2	9
COc1ccc(NC(=O)c2ccc3[nH]c(C)c(C)c3c2)cc1	58*	88*	16	4	-25*
Cc1nc(C#N)c(N/N=C/c2cccc(Cl)c2)o1	93*	72	28	3	-55
CCC(=O)NC1=C(Nc2ccc(N)cc2)C(=O)c2ccccc2C1=O	-6	13	34*	12	-12
CC(=O)c1cccc(NC(=O)c2ccc3c(c2)CCCC3)c1	15	113*	24	3	-26
O=C(COc1cccc(F)c1)NNC(=O)c1cccc(-n2cccc2)c1	1	1	-2	-26	9
CC(=O)c1ccc(NC(=O)CN2CCCC2)cc1	50*	/	2	0	9
CC(=O)c1c(C)[nH]c(C(=O)OCc2ccc([N+](=O)[O-])cc2)c1C	41*	26	10	-1	10
COC(=O)CCC(=O)c1oc2ccc(Br)cc2c1N	11	90*	/	/	/
CSc1nc(C)c(C(=O)Nc2ccccc2)c(C)c1C#N	8	-2	-2	0	-21*
C[C@]12c3[nH]c4ccc(Cl)cc4c3CCN1C(=O)[C@@H](CC(=O)NCC13CC4CC(CC(C4)C1)C3)C[C@@H]2C(=O)N1CCCCC1	3	-2	-3	1	5
COc1ccc(C2=NN(C(=O)CCC(=O)O)C(c3cccs3)C2)cc1 (stereo not drawn)	/	-8	0	-6	11
SMILES	esBAF inh	MITF act	Wnt bcat act	AF4-AF9 inh	Ecoli rRNA inh
CC(C)c1ccc(NC(=O)CSc2nc3ccsc3c(=O)n2Cc2ccc(C(=O)O)cc2)cc1	0	-1	-4	-1	-35
C/C(=C\C(=O)c1ccc(C)o1)Nc1ccc2c(c1)OCO2	66*	79	/	/	/
COc1cccc(NC(=O)c2cccc(NC(=O)c3ccco3)c2)c1	3	/	-1	0	-14
O=C(N[C@@H]1CC[C@@H](CC(=O)N2CCOCC2)O[C@@H]1CO)c1cccc(F)c1	9	/	/	0	1
COCC(=O)N1[C@@H](C#N)[C@H](c2ccc(-c3cccnc3)cc2)[C@@H]1CO	1	/	/	1	2
Cc1cc(C(=O)CSc2nc3ccccc3[nH]2)c(C)n1CC1CCCO1 (stereo not drawn)	-52	-33	/	/	/
COc1ccc(S(=O)(=O)Nc2ccc3c(c2)C(=O)N([C@H](C)CO)C[C@H](C)[C@H](CN(C)C(=O)Nc2ccc4c(c2)OCO4)OCCCC[C@H](C)O3)cc1	5	/	/	0	-3
Cc1cccc(NC(=O)CSc2nc3ccccc3c(=O)n2CC2CCCO2)c1 (stereo not drawn)	-2	-6	-2	1	-5
Cc1ccc(NC(=O)COc2ccccc2C#N)cc1S(=O)(=O)N1CCCCCC1	14	21	6	-2	-25*
O=S(=O)(c1cc(F)ccc1F)N1CCC2(CC1)OCCO2	/	-2	-1	0	2
